# According to publication PMC7862700, “An all-to-all approach to the identification of sequence-specific readers for epigenetic DNA modifications on cytosine”:
# Key:
# Test in all cases: DAPPL (digital affinity profiling via proximity ligation, sequencing); 10 mM Tris-HCl pH 7.5, 50 mM NaCl, 1 mM DTT, 4% glycerol, room temperature, 30 min; GST-TFs on glutathione beads, 16-mer random dsDNA library, 0.1% formaldehyde crosslink after washing; high values mean tight binding
# Details in all cases: protein: recombinant; tags: N-terminal GST; dsDNA, one strand shown
# GABPA = molecular target: T1, GABPA (Homo sapiens, UniProt Q06546 1-454)
# T1 sequence: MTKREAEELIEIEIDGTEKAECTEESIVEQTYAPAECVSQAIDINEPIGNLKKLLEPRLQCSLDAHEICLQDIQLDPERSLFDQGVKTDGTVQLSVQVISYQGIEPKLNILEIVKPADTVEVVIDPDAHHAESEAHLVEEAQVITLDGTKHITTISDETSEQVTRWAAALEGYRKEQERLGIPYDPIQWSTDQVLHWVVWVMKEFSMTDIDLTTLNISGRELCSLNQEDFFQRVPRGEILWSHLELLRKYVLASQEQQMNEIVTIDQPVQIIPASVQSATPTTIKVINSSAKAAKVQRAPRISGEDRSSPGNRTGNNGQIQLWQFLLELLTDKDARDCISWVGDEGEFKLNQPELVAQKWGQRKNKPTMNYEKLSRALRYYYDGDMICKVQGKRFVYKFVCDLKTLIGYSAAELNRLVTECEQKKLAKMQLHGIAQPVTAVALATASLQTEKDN
# Procedure, shortened: (§1)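 GST fusions of human transcription factors were expressed in yeast and captured with glutathione beads. Once given DNA barcodes and pooled alongside a tag-only sample, they were incubated for 30 min at room temperature with 200 nmole of a random double-stranded 16-mer DNA library in Tris/NaCl/DTT/glycerol buffer, then washed, crosslinked (0.1% formaldehyde), proximity-ligated, PCR-amplified and sequenced on an Illumina NextSeq500. The binding signal of each hexamer is its read frequency for a factor divided by its frequency for the tag-only sample.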
# ERG = molecular target: T2, ERG (Homo sapiens, UniProt P11308 1-479)
# T2 sequence: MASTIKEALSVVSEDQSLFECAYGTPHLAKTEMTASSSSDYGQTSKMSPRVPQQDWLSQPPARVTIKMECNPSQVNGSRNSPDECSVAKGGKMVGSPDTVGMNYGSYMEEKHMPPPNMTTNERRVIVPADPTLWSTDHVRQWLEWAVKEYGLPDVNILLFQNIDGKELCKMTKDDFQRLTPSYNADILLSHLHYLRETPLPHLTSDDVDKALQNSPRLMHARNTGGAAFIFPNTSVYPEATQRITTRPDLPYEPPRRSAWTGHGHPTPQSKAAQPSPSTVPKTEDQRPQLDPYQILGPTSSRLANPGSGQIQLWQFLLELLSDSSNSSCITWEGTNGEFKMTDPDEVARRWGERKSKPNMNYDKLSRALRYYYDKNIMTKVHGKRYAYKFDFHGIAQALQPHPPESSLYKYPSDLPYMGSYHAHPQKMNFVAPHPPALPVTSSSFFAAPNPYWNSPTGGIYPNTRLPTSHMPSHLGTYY
# Procedure, shortened: as §1
# ELF1 = ELF1 (Homo sapiens, UniProt P32519 1-619)
# Procedure, shortened: as §1
# EHF = molecular target: T3, EHF (Homo sapiens, UniProt Q9NZC4 1-300)
# T3 sequence: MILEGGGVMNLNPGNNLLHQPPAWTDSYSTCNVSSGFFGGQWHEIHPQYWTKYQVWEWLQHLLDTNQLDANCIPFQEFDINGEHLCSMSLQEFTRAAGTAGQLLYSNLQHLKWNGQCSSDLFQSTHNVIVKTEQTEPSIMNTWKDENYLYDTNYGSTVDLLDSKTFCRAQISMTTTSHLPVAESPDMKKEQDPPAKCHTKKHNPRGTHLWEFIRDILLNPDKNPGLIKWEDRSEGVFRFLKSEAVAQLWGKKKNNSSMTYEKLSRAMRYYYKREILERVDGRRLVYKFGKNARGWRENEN
# Procedure, shortened: as §1
# SPIB = SPIB (Homo sapiens, UniProt Q01892 1-262)
# Procedure, shortened: as §1
# ELK3 = molecular target: T4, ELK3 (Homo sapiens, UniProt P41970 1-407)
# T4 sequence: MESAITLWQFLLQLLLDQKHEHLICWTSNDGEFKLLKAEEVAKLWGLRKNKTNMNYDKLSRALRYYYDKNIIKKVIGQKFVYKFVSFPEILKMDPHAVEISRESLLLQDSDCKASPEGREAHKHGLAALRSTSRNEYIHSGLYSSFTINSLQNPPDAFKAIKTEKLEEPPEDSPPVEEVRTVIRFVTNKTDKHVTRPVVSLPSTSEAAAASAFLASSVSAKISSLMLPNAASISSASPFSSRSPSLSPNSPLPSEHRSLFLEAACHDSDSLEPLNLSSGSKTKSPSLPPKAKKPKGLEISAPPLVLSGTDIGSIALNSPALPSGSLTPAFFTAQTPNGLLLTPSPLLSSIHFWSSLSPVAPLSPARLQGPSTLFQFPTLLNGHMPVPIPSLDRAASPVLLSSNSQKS
# Procedure, shortened: as §1
# ETV5 = ETV5 (Homo sapiens, UniProt P41161 1-510)
# Procedure, shortened: as §1
# SPIC = molecular target: T5, SPIC (Homo sapiens, UniProt Q8N5J4 1-248)
# T5 sequence: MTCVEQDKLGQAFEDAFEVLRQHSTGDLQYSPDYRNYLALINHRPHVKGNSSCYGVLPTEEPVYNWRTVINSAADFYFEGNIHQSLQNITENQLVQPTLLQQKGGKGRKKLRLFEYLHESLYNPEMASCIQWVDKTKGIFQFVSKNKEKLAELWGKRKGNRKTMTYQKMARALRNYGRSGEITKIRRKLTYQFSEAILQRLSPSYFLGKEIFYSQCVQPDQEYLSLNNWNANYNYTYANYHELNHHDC
# Procedure, shortened: as §1
# ELF3 = molecular target: T6, ELF3 (Homo sapiens, UniProt P78545 1-371)
# T6 sequence: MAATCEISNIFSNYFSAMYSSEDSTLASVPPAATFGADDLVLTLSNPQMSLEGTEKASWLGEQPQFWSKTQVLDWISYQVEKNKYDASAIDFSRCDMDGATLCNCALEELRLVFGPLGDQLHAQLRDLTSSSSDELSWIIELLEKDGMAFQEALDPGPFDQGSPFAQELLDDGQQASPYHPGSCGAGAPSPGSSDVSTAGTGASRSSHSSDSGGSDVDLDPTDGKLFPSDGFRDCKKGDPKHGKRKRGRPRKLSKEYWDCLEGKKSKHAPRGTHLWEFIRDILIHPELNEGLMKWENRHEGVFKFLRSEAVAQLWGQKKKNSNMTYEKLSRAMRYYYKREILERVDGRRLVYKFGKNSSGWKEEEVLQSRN
# Procedure, shortened: as §1
# ETV1 = ETV1 (Homo sapiens, UniProt P50549 1-477)
# Procedure, shortened: as §1
# ERF = molecular target: T7, ERF (Homo sapiens, UniProt P50548 1-548)
# T7 sequence: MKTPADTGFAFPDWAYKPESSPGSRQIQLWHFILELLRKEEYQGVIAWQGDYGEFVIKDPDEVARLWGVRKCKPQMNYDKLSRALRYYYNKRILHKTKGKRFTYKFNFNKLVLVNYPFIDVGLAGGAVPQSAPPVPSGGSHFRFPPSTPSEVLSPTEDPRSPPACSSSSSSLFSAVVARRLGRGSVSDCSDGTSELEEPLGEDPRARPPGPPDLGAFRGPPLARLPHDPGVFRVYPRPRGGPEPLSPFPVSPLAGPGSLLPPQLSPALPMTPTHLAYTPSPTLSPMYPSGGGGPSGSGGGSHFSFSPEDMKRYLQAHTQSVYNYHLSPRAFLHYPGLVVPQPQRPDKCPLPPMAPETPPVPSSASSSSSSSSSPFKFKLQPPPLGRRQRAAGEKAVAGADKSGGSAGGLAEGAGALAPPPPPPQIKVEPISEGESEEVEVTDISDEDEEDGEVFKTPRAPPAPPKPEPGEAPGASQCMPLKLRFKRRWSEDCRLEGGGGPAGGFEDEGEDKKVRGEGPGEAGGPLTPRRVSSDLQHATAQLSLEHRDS
# Procedure, shortened: as §1
# ETV3L = molecular target: T8, ETV3L (Homo sapiens, UniProt Q6ZN32 1-361)
# T8 sequence: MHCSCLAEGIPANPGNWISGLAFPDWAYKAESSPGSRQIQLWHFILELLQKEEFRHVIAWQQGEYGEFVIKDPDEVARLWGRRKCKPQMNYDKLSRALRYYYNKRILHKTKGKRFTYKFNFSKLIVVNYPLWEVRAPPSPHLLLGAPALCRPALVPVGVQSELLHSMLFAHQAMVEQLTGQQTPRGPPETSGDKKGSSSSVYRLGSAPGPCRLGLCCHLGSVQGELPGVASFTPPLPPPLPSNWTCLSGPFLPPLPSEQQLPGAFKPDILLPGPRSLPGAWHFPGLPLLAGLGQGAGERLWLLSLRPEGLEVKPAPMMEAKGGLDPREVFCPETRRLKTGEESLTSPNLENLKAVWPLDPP
# Procedure, shortened: as §1
# ETS2 = molecular target: T9, ETS2 (Homo sapiens, UniProt P15036 1-469)
# T9 sequence: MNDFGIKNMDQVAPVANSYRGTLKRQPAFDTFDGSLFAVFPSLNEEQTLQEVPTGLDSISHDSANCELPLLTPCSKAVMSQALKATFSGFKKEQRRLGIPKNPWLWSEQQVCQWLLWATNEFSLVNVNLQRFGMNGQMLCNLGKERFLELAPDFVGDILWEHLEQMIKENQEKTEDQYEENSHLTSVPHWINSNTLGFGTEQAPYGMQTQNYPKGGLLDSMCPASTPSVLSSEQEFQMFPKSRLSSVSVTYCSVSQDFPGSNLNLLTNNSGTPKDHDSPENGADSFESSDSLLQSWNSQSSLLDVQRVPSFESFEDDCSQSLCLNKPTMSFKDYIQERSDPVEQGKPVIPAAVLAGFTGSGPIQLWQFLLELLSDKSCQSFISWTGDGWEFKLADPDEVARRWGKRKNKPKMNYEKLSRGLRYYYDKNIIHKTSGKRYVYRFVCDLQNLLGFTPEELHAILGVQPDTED
# Procedure, shortened: as §1
# ETV7 = molecular target: T10, ETV7 (Homo sapiens, UniProt Q9Y603 1-341)
# T10 sequence: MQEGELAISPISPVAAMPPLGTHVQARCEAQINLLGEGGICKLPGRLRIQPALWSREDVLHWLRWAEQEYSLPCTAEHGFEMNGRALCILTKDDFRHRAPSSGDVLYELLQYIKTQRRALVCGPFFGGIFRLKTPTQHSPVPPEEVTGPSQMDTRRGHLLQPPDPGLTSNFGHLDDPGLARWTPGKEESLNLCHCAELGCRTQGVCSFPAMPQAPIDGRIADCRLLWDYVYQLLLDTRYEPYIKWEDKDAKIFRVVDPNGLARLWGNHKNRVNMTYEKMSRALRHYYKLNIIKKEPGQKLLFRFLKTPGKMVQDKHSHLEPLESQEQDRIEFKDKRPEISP
# Procedure, shortened: as §1
# ETV6 = ETV6 (Homo sapiens, UniProt P41212 1-452)
# Procedure, shortened: as §1
# Sequence of ETV5 (P41161 whole entry): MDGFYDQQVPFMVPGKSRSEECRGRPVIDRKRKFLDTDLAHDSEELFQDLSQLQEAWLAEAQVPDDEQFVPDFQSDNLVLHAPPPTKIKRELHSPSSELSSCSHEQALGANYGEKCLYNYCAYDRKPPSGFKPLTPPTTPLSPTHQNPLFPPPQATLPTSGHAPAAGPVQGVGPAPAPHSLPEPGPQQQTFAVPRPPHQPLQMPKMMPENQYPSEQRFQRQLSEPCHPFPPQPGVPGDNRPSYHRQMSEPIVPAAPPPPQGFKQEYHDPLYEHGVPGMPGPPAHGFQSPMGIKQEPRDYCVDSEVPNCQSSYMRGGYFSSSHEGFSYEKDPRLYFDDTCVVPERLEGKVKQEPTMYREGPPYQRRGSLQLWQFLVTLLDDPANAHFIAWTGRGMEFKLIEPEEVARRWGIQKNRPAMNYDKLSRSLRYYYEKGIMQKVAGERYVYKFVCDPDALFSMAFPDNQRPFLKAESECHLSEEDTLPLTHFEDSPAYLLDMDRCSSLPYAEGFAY
# Sequence of SPIB (Q01892 whole entry): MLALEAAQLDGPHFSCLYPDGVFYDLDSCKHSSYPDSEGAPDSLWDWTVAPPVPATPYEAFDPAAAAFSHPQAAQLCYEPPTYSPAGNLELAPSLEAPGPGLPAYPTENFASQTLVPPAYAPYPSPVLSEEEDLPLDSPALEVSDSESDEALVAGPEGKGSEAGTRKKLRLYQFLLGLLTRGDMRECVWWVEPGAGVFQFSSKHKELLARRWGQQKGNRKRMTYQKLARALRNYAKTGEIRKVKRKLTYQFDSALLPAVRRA
# Sequence of ETV6 (P41212 whole entry): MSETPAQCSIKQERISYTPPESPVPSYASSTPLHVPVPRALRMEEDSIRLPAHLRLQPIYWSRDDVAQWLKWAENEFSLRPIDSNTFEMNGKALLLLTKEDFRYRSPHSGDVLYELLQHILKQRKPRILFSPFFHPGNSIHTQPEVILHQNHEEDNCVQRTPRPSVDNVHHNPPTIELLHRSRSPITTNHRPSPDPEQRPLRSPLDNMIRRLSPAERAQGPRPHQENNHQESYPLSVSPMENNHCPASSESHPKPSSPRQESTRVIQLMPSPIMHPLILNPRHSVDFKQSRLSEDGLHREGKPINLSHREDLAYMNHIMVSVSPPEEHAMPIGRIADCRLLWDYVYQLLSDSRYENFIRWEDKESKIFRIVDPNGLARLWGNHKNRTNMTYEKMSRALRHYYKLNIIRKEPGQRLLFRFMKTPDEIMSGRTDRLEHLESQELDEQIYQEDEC
# Sequence of ELF1 (P32519 whole entry): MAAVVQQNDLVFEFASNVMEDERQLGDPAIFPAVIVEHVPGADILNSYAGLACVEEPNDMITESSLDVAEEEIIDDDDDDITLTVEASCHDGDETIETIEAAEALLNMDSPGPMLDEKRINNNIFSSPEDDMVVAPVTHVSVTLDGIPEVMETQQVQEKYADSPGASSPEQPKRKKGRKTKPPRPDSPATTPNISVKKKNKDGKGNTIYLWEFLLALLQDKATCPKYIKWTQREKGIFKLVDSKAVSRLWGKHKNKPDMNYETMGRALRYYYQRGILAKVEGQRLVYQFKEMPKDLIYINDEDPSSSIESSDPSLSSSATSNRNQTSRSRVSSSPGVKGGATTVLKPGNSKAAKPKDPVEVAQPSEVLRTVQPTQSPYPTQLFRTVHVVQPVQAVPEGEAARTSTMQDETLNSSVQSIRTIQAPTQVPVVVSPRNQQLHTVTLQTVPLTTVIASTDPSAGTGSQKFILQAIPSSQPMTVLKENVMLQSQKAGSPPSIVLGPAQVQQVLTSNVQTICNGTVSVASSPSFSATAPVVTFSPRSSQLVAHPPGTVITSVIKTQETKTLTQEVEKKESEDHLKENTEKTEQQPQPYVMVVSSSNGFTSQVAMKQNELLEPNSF
# Sequence of ETV1 (P50549 whole entry): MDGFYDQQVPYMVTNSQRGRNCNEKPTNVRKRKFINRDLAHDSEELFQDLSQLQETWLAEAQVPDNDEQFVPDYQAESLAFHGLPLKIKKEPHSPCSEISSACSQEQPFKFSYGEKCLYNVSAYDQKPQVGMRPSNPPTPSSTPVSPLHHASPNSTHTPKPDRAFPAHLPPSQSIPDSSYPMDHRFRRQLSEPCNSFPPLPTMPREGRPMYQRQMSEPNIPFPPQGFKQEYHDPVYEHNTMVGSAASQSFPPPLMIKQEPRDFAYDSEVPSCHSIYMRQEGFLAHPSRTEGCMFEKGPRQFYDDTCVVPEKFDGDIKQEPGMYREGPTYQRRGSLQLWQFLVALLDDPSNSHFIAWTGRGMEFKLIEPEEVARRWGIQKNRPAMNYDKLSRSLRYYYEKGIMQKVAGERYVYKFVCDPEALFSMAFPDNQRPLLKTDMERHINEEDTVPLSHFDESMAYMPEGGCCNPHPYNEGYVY
sequence,measurement,setting,value
ATAGGC,binding signal,GABPA,"1.01 fold enrichment (6-mer frequency, TF over GST control)"
same,binding signal,ERG,"1.01 fold enrichment (6-mer frequency, TF over GST control)"
same,binding signal,ELF1,"1.03 fold enrichment (6-mer frequency, TF over GST control)"
same,binding signal,EHF,"1.04 fold enrichment (6-mer frequency, TF over GST control)"
same,binding signal,SPIB,"1.11 fold enrichment (6-mer frequency, TF over GST control)"
same,binding signal,ELK3,"1.02 fold enrichment (6-mer frequency, TF over GST control)"
same,binding signal,ETV5,"1.1 fold enrichment (6-mer frequency, TF over GST control)"
same,binding signal,SPIC,"1.06 fold enrichment (6-mer frequency, TF over GST control)"
same,binding signal,ELF3,"1.07 fold enrichment (6-mer frequency, TF over GST control)"
same,binding signal,ETV1,"1.01 fold enrichment (6-mer frequency, TF over GST control)"
same,binding signal,ERF,"1.04 fold enrichment (6-mer frequency, TF over GST control)"
same,binding signal,ETV3L,"1.02 fold enrichment (6-mer frequency, TF over GST control)"
same,binding signal,ETS2,"1.01 fold enrichment (6-mer frequency, TF over GST control)"
same,binding signal,ETV7,"1.01 fold enrichment (6-mer frequency, TF over GST control)"
same,binding signal,ETV6,"1.04 fold enrichment (6-mer frequency, TF over GST control)"
